# The list is not random: actives were taken first. Their share in the collection is about 3.7%.
# MITF TRPM1 HTS: activators of MITF-driven TRPM1 promoter reporter, primary screen, cell-based, SK-MEL-5, luciferase, single point. hit rate 0.75% among 300,000. activation, % at 12.5 µM. SK-MEL-5 TRPM1-promoter luciferase, 24 h; % of positive control, neutral wells = 0;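 active means mean activation of at least 80% with every replicate also reaching 80%; inconclusive means mean reaches 80% but some replicate falls short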;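 further: 0% = neutral control wells and 100% = parthenolide positive control wells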
# esBAF inh: Bmi1 luciferase reporter increase in mESCs, primary screen, esBAF inhibitor project, mouse ES cells, Bmi1 luciferase knock-in, single point; reporter increase, % at 12.5 µM; 24 h; 100% = twice the neutral-well signal; hit rate 2% among 350,000; in the data active means activation above about 40%; inconclusive means no clear call, values can overlap the other calls;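 further: 0% = median of the plate's neutral control wells and 100% = double that signal; a rise in the Bmi1 reporter signal indicates esBAF inhibition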
# rRNA inh HTS: reduced GFP signal of wild-type E. coli, primary screen, bacterial rRNA inhibitor project, GFP/RFP fluorescence, OD600, single point; AID 720706, 2013; GFP signal change (wild-type ribosome), % (concentration not given with the values); hit rate 1.6% among 350,000; E. coli WT GFP vs humanized-ribosome RFP mutants, 24 h; stronger effect = lower value; DMSO median 0, no signal -100;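 active means significant combined selectivity score with lowered wild-type GFP, culture density cut under 30%, mutant RFP and density less affected; inactive means any of these conditions unmet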
# AF4-AF9 inh: inhibitors of AF4 peptide binding to AF9, primary screen, biochemical, AlphaScreen, biotin-AF4 peptide, FLAG-AF9, single point | hit rate 0.47% among 350,000 | inhibition, % at 10 µM | Protein AF-9 (Homo sapiens), P42568;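 active means every replicate reaching a set inhibition limit, whatever the replicate mean, cut at about 25% in these data; inconclusive means mean inhibition reaches that limit but some replicates miss it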;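 further: 0% = plate neutral control median and 100% = total signal loss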
# Target sequence (P42568 whole entry, looked up): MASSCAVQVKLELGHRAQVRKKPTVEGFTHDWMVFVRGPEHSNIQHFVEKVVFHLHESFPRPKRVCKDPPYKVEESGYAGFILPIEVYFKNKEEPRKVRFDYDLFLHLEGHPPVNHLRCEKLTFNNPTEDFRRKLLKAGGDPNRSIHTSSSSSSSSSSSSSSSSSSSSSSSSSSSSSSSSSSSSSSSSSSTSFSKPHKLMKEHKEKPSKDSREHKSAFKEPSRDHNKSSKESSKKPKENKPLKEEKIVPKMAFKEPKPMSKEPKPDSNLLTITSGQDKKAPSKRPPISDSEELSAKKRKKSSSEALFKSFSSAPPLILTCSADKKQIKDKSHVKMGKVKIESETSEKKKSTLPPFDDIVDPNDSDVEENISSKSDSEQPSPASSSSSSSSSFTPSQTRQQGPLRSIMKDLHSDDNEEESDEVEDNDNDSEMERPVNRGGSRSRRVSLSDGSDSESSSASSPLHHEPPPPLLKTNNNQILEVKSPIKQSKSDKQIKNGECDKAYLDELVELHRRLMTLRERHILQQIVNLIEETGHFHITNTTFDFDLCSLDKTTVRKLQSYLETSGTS
# Wnt bcat act: Wnt/beta-catenin pathway activators, primary screen, cell-based, plate reader, single point; Wnt/beta-catenin reporter cell assay, activator; hit rate 1.2% among 300,000; activation, % at 9.35 µM; AID 743398, 2014; in the data active means activation above about 30%, passing the limit was not always enough; inconclusive means no clear call, values can overlap the other calls;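 further: 0% = neutral control wells and 100% = positive control wells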
# * hit, by the source's call; ? = inconclusive; nt = no result shown.
SMILES,MITF TRPM1 HTS,esBAF inh,rRNA inh HTS,AF4-AF9 inh,Wnt bcat act
COc1cc(NC(=O)Cc2ccccc2)nc(OC)n1,-7,13,nt,nt,nt
O=C(NCc1ccc2c(c1)OCO2)Nc1cccc(Cl)c1,80*,67*,7,-8,11
Cc1ccc(CONC(=O)c2ccc(Cl)cc2)cc1,67,28,6,2,34*
Cc1cc(NC(=O)OC2CCCCC2)ccc1[N+](=O)[O-],120*,67*,-33,-4,16
O=C(CSc1nc2ccccc2c(=O)n1CCCO)NCc1ccccc1,9,0,nt,nt,-14
Cc1ccc(NC(=O)c2ccc(F)cc2F)cc1,60,-51,1,nt,46*
CCCCNc1ncnc2c1cnn2-c1ccccc1,26,32,nt,nt,2
O=C(NCCCN1CCOCC1)c1cc(Cl)ccc1OCc1ccccc1,6,-12,3,3,-4
CN(C)c1ccc(/C=N/NC(=O)c2ccccc2Cl)cc1,18,22,13,8,9
O=C(CSc1nc2ncc(Cl)cc2[nH]1)c1c[nH]c2ccccc12,-4,nt,-4,1,2
CC[C@H](NC(=O)[C@@H](Cc1ccccc1)NC(=O)[C@H]1O[C@@H](n2ccc(=O)[nH]c2=O)[C@H](O)[C@@H]1O)c1ccccc1,nt,nt,16,nt,-3
CN(C)c1ccc(C(=O)OCc2ccccc2)cc1,60,50*,nt,nt,nt
CCOC(=O)c1csc(NC(=O)c2cccs2)n1,95*,53*,-5,-3,37*
Fc1cccc(-c2cc3nc4c(c(N5CCC6(CC5)OCCO6)n3n2)CCCC4)c1,45,52*,nt,nt,nt
Cc1ccc([N+](=O)[O-])cc1S(=O)(=O)N1CCC(C)CC1,3,nt,-13,8,-1
CCc1cccc(NC(=O)Cn2c3[n+](c4ccc(C(F)(F)F)cc42)CCCCC3)c1,-10,nt,-45*,7,-1
Cc1cccc(NC(=O)c2n[nH]c([N+](=O)[O-])c2Br)c1C,79,13,-29*,-8,45*
CN(C)CCCNc1cc(-c2ccccc2)nc2cc(-c3cccc(F)c3)nn12,nt,-22,-57,7,-4
CCOC(=O)c1c2ccc(OCC(=O)NN)cc2n2ccccc12,7,nt,-24*,-25,0
CCCC12CN3CCN(CC(C3)/C1=N\NC(=O)c1ccccc1N)C2,-4,nt,nt,nt,37*
COc1ccc(-c2nc(CN3CCN(Cc4cccc(F)c4)CC3)c(C)o2)cc1,-21,6,-11,8,0
COc1cccc(C(=O)N[C@H](C(=O)N2CCC[C@H]2C(=O)NCCc2ccccc2Cl)C(C)C)c1,nt,nt,-2,nt,-1
CCN(CC)c1ccc2cc(C(=O)Nc3ccccn3)c(=O)oc2c1,10,49*,nt,nt,27
COC(=O)c1c(NC(=O)c2ccc(C)cc2)csc1C,nt,nt,5,-5,36*
Cc1ccc(C(=O)c2cc3ccccc3o2)cc1[N+](=O)[O-],52,67*,22,1,14
SMILES,MITF TRPM1 HTS,esBAF inh,rRNA inh HTS,AF4-AF9 inh,Wnt bcat act
O=C(O)CCCC(=O)Nc1ccc(OCc2nc3ccccc3s2)cc1,0,31,-2,0,51*
Cn1cccc1C(=O)N/N=C/c1c(Cl)cccc1Cl,92*,24,10,2,28
CN(C)CC(=O)N[C@H]1CC[C@H](CCNC(=O)C2CCCC2)O[C@H]1CO,nt,4,3,1,nt
O=C(NCCCN1CCOCC1)c1cc(-c2ccccc2)on1,3,11,2,1,16
COc1cccc(C(=O)Nc2cc(C)c3c(=O)oc4ccccc4c3n2)c1,9,-4,9,43*,-4
Cn1c(=O)c(C(=O)Nc2ccccc2S(N)(=O)=O)c(O)c2ccccc21,16,52*,3,4,16
CCOC(=O)C1CCN(C(=O)COC(=O)C2CCN(S(=O)(=O)c3ccc(C)c(C)c3)CC2)CC1,-2,0,1,-2,0
CC(C)(C)N(Cc1ccccc1)C(=O)CN1C(=O)c2ccccc2S1(=O)=O,0,-8,-24*,1,-3
O=c1oc(CCO)cc2ccc(-c3ccc4[nH]ccc4c3)cc12,117*,50*,3,-3,43*
O=C(NC(=S)Nc1nc(-c2ccc(Br)cc2)cs1)c1ccco1,2,nt,15,0,1
C[C@@H]1CN([C@@H](C)CO)C(=O)CCCn2cc(nn2)CO[C@@H]1CN(C)C(=O)Nc1ccc2c(c1)OCCO2,nt,21,3,nt,nt
COc1ccc2c3c([nH]c2c1)[C@H](CO)N(C(=O)c1ccccc1)CC31CCN(Cc2cccnc2)CC1,nt,nt,2,3,nt
CN(CC(=O)Nc1cccc(F)c1)C(=O)Cn1c(=O)cnc2ccccc21,7,5,-1,29*,1
CCOC(=O)CC(=O)CSc1nc2ccc(C)cc2cc1C#N,74,34,6,0,22
COc1cc(/C=C2\SC(=S)N(CC(=O)O)C2=O)ccc1OS(=O)(=O)c1ccc(C)cc1,-5,3,-18*,11,-3
Cc1ccc(NC(=S)N2CCC(c3ccccc3)C2)c(Cl)c1 (configuration not stated),61,nt,-28,-4,42*
Cc1ccc2c(c1)CCCN2C(=O)Nc1ccc2c(c1)OCO2,nt,?,nt,nt,29
COc1ccc(N2CCN(C(=O)c3ccc(NS(=O)(=O)c4cccs4)cc3)CC2)cc1,1,26,-23*,3,0
C=COCCNC(=O)Nc1ccc(Cl)c(Cl)c1,-20,-1,-21*,2,4
Cc1cccc(C)c1OCC(=O)Nc1ccc2c(c1)OCCO2,35,43*,-6,-3,18
Cn1nc(C(F)(F)F)c(-c2cccc(C(F)(F)F)c2)c1NC(=O)c1ccco1,-12,-3,-20,1,-3
COc1ccc(/C=C/C(=O)Nc2cccc(F)c2)cc1S(=O)(=O)N1CCOCC1,-11,10,-27*,5,5
CN(Cc1ccccc1)C(=O)COC(=O)C1CCN(S(=O)(=O)c2ccc(Cl)c(C(F)(F)F)c2)CC1,9,-5,1,-18,-3
COc1ccc(/C=N/Nc2nc(N3CCCC3)nc(N3CCCC3)n2)c(OC)c1OC,-7,nt,nt,nt,4

# Assay outcomes: PubChem BioAssay, Broad Institute
